Screening results deposited in PubChem by several laboratories.
This is a sample that favours compounds with a hit; in the whole collection about 3.7% have one here.
MazF activator: activators of E. coli MazEF toxin-antitoxin RNase | 350,000 tested, 0.32% active | AID 504720 | FAM/BHQ RNA-DNA oligo cleavage fluorescence, 5 h | P0AE70 | activation, % at 20 µM; in the data active means activation above about 50%
BoNT-A LC inh2: blocks Botulinum neurotoxin A light chain protease. AID 588499. inhibition, % at 10 µM. 360,000 tested, 0.17% active. multiplex microsphere protease substrate cleavage, flow cytometry; further: plate controls were buffer without enzyme for full effect and enzyme alone for no effect
Bead autofluor: counter-screen for toxin protease inhibitors: compound fluorescence. compound autofluorescence counterscreen, microsphere flow cytometry; stronger effect = higher value. fluorescence intensity (test concentration not listed). 360,000 tested, 3.1% active. AID 624483; in the data active means fluorescence intensity above about 16000; inconclusive means no clear call, values can overlap the other calls
BoNT F protease: inhibitors of Botulinum neurotoxin F light chain protease; Multiplex microsphere protease cleavage assay, flow cytometry; inhibition, % at 10 µM; 360,000 tested, 0.22% active; AID 588497; in the data active means inhibition above about 35%, passing the limit was not always enough; inconclusive means no clear call, values can overlap the other calls; further: plate controls were buffer without enzyme for full effect and enzyme alone for no effect
Anthrax LF inh2: inhibitors of Bacillus anthracis lethal factor protease | AID 588501 | inhibition, % at 10 µM | P15917 | multiplex microsphere protease cleavage assay, LF | 360,000 tested, 0.12% active; further: plate controls were buffer without enzyme for full effect and enzyme alone for no effect
Target sequence (P15917 whole entry, looked up): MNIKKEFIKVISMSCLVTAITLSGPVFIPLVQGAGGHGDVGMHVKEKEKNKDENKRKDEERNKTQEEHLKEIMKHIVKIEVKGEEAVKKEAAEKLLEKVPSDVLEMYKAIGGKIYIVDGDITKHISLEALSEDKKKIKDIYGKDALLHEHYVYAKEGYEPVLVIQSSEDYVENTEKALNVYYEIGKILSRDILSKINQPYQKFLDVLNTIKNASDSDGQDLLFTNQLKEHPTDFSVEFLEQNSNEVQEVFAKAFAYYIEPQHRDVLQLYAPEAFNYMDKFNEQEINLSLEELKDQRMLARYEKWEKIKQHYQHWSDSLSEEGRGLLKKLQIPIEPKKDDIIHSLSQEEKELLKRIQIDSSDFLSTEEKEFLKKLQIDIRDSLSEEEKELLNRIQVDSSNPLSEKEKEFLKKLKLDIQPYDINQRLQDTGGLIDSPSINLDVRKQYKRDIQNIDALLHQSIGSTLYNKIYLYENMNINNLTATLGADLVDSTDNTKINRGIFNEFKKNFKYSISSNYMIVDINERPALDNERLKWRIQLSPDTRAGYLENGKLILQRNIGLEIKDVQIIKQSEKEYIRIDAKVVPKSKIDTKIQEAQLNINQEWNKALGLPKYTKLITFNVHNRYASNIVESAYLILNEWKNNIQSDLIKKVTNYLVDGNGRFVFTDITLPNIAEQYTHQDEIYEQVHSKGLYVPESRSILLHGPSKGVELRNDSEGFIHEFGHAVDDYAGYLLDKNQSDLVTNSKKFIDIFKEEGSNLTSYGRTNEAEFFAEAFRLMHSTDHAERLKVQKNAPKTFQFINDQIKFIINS
* = called active by the depositor; u = inconclusive; x = no result shown. Unless noted, no stated cut-off is given here; in the data, active means inhibition above about 30%; inconclusive means no clear call, values can overlap the other calls; inactive means below that.

SMILES	MazF activator	BoNT-A LC inh2	Bead autofluor	BoNT F protease	Anthrax LF inh2
O=C(Nc1ccccc1)c1cccnc1N1CCCC1	-3.6	u	17182*	-7.0	-4.9
COc1ccc(C(OC(=O)c2ccco2)C(=O)NC(C)(C)C)cc1OC (configuration not stated)	2.9	-0.9	3344	u	-0.5
Cc1ccccc1C(=O)NNC1=NCCC1	6.4	-1.3	17045*	-0.7	0.3
Cc1ccc(S(=O)(=O)N2CCN(C(=O)CCC(=O)Nc3ccc(Br)c(C)c3)CC2)cc1	-0.7	0.5	4066	1.4	3.7
CC(C)OC(=O)c1ccc(N2CCN(c3ccc(F)cc3)CC2)nc1	-3.4	-2.5	3898	3.8	8.2
CC12CCC(C(=O)Nc3ccc4c(c3)OCCO4)(OC1=O)C2(C)C (configuration not stated)	-4.2	-1.6	23818*	-2.8	0.8
CCCn1c(=N)c(S(=O)(=O)c2ccccc2)cc2c(=O)n3ccccc3nc21	-13.8	1.3	5698	2.2	-10.0
O=C(O)c1ccc(N=Nc2c(O)ccc3ncccc23)cc1	-2.6	-4.6	2838	-21.8	-18.9
O=C(CSCc1ccccc1Cl)Nc1ccc2c(c1)OCCO2	7.1	u	20949*	6.4	-3.2
Cn1c(CN2CCCC2)c(C#N)c2ccccc21	7.9	-0.7	2676	-4.1	-3.0
O=C(C1CCCCC1)N1CCC2CC1c1cc(Cl)ccc12 (configuration not stated)	-11.3	-0.5	3560	-4.6	-5.5
CCSc1nnc(N2C(=O)C(O)=C(C(=O)c3ccco3)C2c2cccc(OC)c2)s1 (configuration not stated)	64.6*	-0.2	6164	3.5	-4.6
Cc1ccc(CSCc2nc3ccccc3[nH]2)cc1	-11.1	-0.1	3450	-4.2	-3.1
COc1ccc(/C=N/Nc2ccc([N+](=O)[O-])cc2S(=O)(=O)N2CCN(C)CC2)cc1	166.4*	0.2	10436	-3.1	1.5
O=C1NC(=O)C2(CCCC2C(=O)O)N1 (configuration not stated)	5.5	-0.1	3701	3.5	2.1
COc1cccc(C(CCc2cc(OC)c(OC)c(OC)c2)NC(C)=O)c1 (configuration not stated)	5.7	-0.5	3822	2.5	-0.9
COCCn1c(C2CCCCC2)nc2sc3ccccc3c(=O)c2c1=O	3.1	1.5	22628*	2.9	0.6
Cc1ccc(-n2c(Cc3ccccc3)n[nH]c2=S)cc1	0.0	1.5	22337*	4.4	0.0
O=C(OCc1ccccc1)c1ccccc1	5.4	-0.2	5354	4.4	4.7
O=C(Nc1ccc(Cl)cc1)N1CCC(c2nc(-c3ccc(F)cc3)no2)CC1	22.7	-1.8	24171*	-4.3	-2.1
CCOc1ccc(NC(=O)/C=C/c2ccccc2)c([N+](=O)[O-])c1	8.5	0.1	2145	-3.5	-2.2
O=C(CSC(=S)N1CCCC1)Nc1ccc(Br)cc1Cl	-1.6	2.0	u	34.9*	-1.1
C=CCn1c(COc2ccccc2F)nnc1SCC(=O)NC(=O)NCc1ccco1	-7.4	-1.4	6117	-6.9	-2.1
Cc1[nH]n(-c2ccccc2)c(=O)c1N=Nc1cccc([N+](=O)[O-])c1	-10.6	-2.1	4038	42.0*	-7.7
O=C(NCc1ccc2c(c1)OCO2)C1CCN(S(=O)(=O)N2CCCCC2)CC1	-1.4	-0.1	10814	3.4	2.2
SMILES	MazF activator	BoNT-A LC inh2	Bead autofluor	BoNT F protease	Anthrax LF inh2
C#CCN1c2ccccc2Sc2cccnc21	71.1*	4.1	3828	u	-15.9
CCN1CCN(C(=S)c2ccc(OCC(=O)Nc3ccc(OC)cc3)cc2)CC1	58.3*	0.5	3319	-2.3	-3.2
CC1CCN(CC(=O)N2c3ccccc3CCc3ccccc32)CC1	4.3	-0.6	16766*	-1.4	-5.8
CCOC(=O)c1c(-c2cccs2)csc1NC(=O)CC(C)C	-2.0	0.5	4044	-9.0	-0.3
COC(=O)CCC(C(=O)CN1C(=O)c2ccccc2C1=O)N1C(=O)c2ccccc2C1=O (configuration not stated)	8.7	0.3	3795	2.5	2.9
O=C(O)c1ccccc1-c1ccccc1C(=O)NCCCO	4.7	u	20852*	1.4	1.6
CC(C)CC(NC(=O)OC(C)(C)C)C(=O)O (configuration not stated)	-0.9	-0.4	4655	-3.3	-4.4
CCCC(=O)n1nc(-c2cccnc2)nc1N	2.8	u	23837*	-4.8	-2.1
Cc1cc(N2CCN(Cc3ccccc3)CC2)n2nc(C)c(-c3ccccc3)c2n1	-4.7	-4.7	22404*	-10.1	-3.9
CCN1CCN(c2oc(-c3ccccc3C)nc2S(=O)(=O)c2ccccc2)CC1	-17.2	1.3	u	5.1	-8.1
